Reference: the supplement of paper PMC3342239
Structures can show the parent of a compound that is named as a salt.

Tested on: Saccharomyces cerevisiae
Experiment: fraction of cells in G1 phase (DNA content, flow cytometry); higher = more cells with unreplicated DNA (G1 delay)
Details: temperature: 30 C; YPD; JTY2953 pdr5 snq2 (sensitized); drug added to: cultures diluted from stationary phase; 6-7 h
Method in brief: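 Library drugs were added to S. cerevisiae in YPD at 30°C, with fixation after 6–7 h for sensitized JTY2953 diluted 1∶200 from overnight and given a final 20 µg/ml, 6 h for dividing JTY2953, and 4.33 h for BY4741. Ethanol-fixed cells stained with SYTOX Green were read by flow cytometry, 10,000 events each. The G1 fraction is the ratio of the Dean-Jett-Fox G1 peak area to the G1 plus G2/M areas.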

## COc1ccc2cc(CCC(C)=O)ccc2c1 [Nabumetone] (87.6065 µM)
  fraction of cells in G1 phase: 0.535

## Cc1nccn1CC1CCc2c(c3ccccc3n2C)C1=O (stereo not given) [Ondansetron] (68.1729 µM)
  fraction of cells in G1 phase: 0.463

## Cc1ncc([N+](=O)[O-])n1CCO [Metronidazole] (116.852 µM)
  fraction of cells in G1 phase: 0.422

## O=C(NC(Cc1cc(=O)[nH]c2ccccc12)C(=O)O)c1ccc(Cl)cc1 (stereo not given) [Rebamipide] (53.9381 µM)
  fraction of cells in G1 phase: 0.473

## CC(C)C[C@H](NC(=O)[C@@H](COC(C)(C)C)NC(=O)[C@H](Cc1ccc(O)cc1)NC(=O)[C@H](CO)NC(=O)[C@H](Cc1c[nH]c2ccccc12)NC(=O)[C@H](Cc1cnc[nH]1)NC(=O)[C@@H]1CCC(=O)N1)C(=O)N[C@@H](CCCNC(=N)N)C(=O)N1CCC[C@H]1C(=O)NNC(N)=O [Goserelin acetate] (15.755 µM)
  fraction of cells in G1 phase: 0.485

## CC(C)NCC(O)c1ccc(NS(C)(=O)=O)cc1 (stereo not given) [Sotalol HCl] (73.4298 µM)
  fraction of cells in G1 phase: 0.535

## CC1=C(/C=C/C(C)=C/C=C/C(C)=C/C=C/C=C(C)/C=C/C=C(C)/C=C/C2=C(C)C(=O)CCC2(C)C)C(C)(C)CCC1=O [Canthaxanthin] (35.4071 µM)
  fraction of cells in G1 phase: 0.527

## COC(=O)CCc1ccc(OCC(O)CNC(C)C)cc1 (stereo not given) [Esmolol] (67.7089 µM)
  fraction of cells in G1 phase: 0.459

## CCOC(=O)[N-]c1c[n+](N2CCOCC2)no1 [Molsidomine] (82.564 µM)
  fraction of cells in G1 phase: 0.543

## O=C(CCCCCCC(=O)Nc1ccccc1)NO [Vorinostat] (75.6716 µM)
  fraction of cells in G1 phase: 0.482
